Screening results deposited in PubChem BioAssay by National Center for Advancing Translational Sciences (NCATS).
Only some compounds are listed: those with a hit (about 10% of all), similar ones and a draw of the others.
Pf growth 48h – Primary qHTS for delayed death inhibitors of the malarial parasite plastid, 48 hour incubation; P. falciparum luciferase growth in erythrocytes, 48 h; Potency, µM (highest dose often 28.7 µM), inactives show top-dose activity change, negative = inhibition, usual class: inhibitors; 310,000 compounds, 5.9% hits; active means well fitted inhibition curve with a large enough effect; inconclusive means small, poorly fitted or top-dose-only effect, or another doubt; inactive means no such curve, though single readings can be large or run the other way; further: on the % scale 0 is the no-effect control and ±100 the full control effect
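Luminescence readout; reporter = integrated firefly luciferase in P. falciparum. RBC culture at 2% hematocrit, 0.1% parasitemia final, 37 C/5% CO2; decreased signal taken as growth inhibition.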
SARS PLP yeast – qHTS of Yeast-based Assay for SARS-CoV PLP | S. cerevisiae expressing SARS-CoV PLpro, growth rescue | Potency, µM (top dose mostly 32.9 µM), for the others: at the highest dose activity, positive = growth rescue, most hits filed as activators | 330,000 compounds, 0.19% hits; further: 0% is about no effect; nearly all actives have a fitted effect of over 55% in size
Pf growth 96h – Primary qHTS for delayed death inhibitors of the malarial parasite plastid, 96 hour incubation. 320,000 compounds, 6.9% hits. AID 504834, 2011. P. falciparum luciferase reporter growth, 96 h. Potency, µM (series often up to 28.7 µM), without a hit: at the top dose activity change, negative = inhibition, usual class: inhibitors; active means well fitted inhibition curve with a large enough effect; inconclusive means small, poorly fitted or top-dose-only effect, or another doubt; inactive means no such curve, though single readings can be large or run the other way; further: on the % scale 0 is the no-effect control and ±100 the full control effect
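Infected RBCs, 2% Hct / 0.05% parasitemia final; luciferase-reporter P. falciparum; cpd 96 h, 37 C, 5% CO2; luciferase detection reagent; luminescence.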
NS1 inh – qHTS Assay for Inhibitors of Influenza NS1 Protein Function; Potency, µM (titrated, usually from 46.1 µM), for inactives: at the top dose activity, positive = more growth; 270,000 compounds, 0.4% hits; AID 2326, 2010; further: actives are rising curves; nearly all actives have a fitted effect of over 50% in size
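Recovery from NS1-induced slow growth read by OD600 in budding yeast switched to galactose assay medium (pH 6.0, -URA) at 1:100 dilution. Compound 23 nl per well; the matching strain lacking NS1 serves as control.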
The depositor's hits bear a star; ? = inconclusive; . = not tested or not shown. Unless noted, the call rests on the fitted dose curve. Potency means the concentration at half of the fitted maximal effect.

SMILES	Pf growth 48h	SARS PLP yeast	Pf growth 96h	NS1 inh
O=C(Nc1ccc(COc2ccccc2)cc1)Nc1cccc(C(=O)O)c1	.	2%	292%	3%
CCNc1nc(NCC)n2c(SC(C(=O)Nc3cc(C)ccc3C)c3ccccc3)nnc2n1 (stereo not drawn)	?	4%	12µM*	7%
COc1ccc(CC(=O)NCc2ccccn2)cc1OC	10µM*	-1%	4.7µM*	-2%
COc1ccc(S(=O)(=O)n2ccc(-c3cnc(-c4ccccc4)s3)n2)cc1	?	-2%	?	?
Cc1cc(C)nc(SCCn2c(N(C)Cc3ccccc3)nc3c2c(=O)n(C)c(=O)n3C)n1	7.4µM*	0%	?	-14%
CCC(Oc1ccccc1)C(=O)Nc1cc(Cl)ccc1-n1cncn1 (stereo not drawn)	4.1µM*	0%	12µM*	.
CCC(C)c1ccc(OCC(=O)Nc2ccc(CN3CCOCC3)cc2)cc1 (stereo not drawn)	-19%	-9%	-1%	-32%
Cc1nn(Cc2ccccc2)c(N)c1-c1ccccc1	-5%	5%	0%	-14%
CCN(CC(=O)NC1CCS(=O)(=O)C1)S(=O)(=O)c1ccc(Br)cc1 (stereo not drawn)	.	1%	.	.
Cc1ccc(S(=O)(=O)Cc2ccc(C(=O)N3CCN(c4cccc(C)c4C)CC3)o2)cc1	-2%	-7%	3.7µM*	-49%
Cc1ccc(Nc2nc(-c3cccnc3)nc3ccccc23)cc1	15µM*	5%	5%	9%
N=c1c(C(=O)NC2CCCCC2)cc2c(=O)n3ccccc3nc2n1CCc1ccccc1	1.5µM*	7%	1.7µM*	1%
COc1ccc(OC(=O)COc2ccc(C)cc2)cc1	8%	-2%	25%	-10%
O=C(CCCC1=NS(=O)(=O)c2ccccc2N1)OCc1ccc(Cl)cc1	?	0%	?	-12%
Cc1cccc(C)c1NC1=NC(C)(C)N=C(N)N1	5%	17%	132%	1%
O=[N+]([O-])c1ccccc1S(=O)(=O)Nc1cccc(-c2ccc3nncn3n2)c1	9%	-2%	-24%	.
NC1=NC(=O)C(Cc2ccc(OC(F)(F)F)cc2)S1 (stereo not drawn)	-8%	0%	10%	2%
O=C(COc1ccc2ccccc2c1)Nc1ccc(S(=O)(=O)N2CCCCCC2)cc1	12µM*	-2%	?	4%
Cc1ccc(-c2csc3nc(=O)c(C)nn23)cc1	31%	0%	5.2µM*	-4%
CC(C)[C@H](Nc1ccc(C(F)(F)F)cc1[N+](=O)[O-])C(=O)O	5%	2%	0%	4%
COc1ccc(S(=O)(=O)NC2CCCCC2)cc1-n1cnnn1	0%	-1%	2.6µM*	1%
O=C(CCCCCN1C(=O)CCC1=O)Nc1ccc(Br)cc1F	19%	-3%	1µM*	-1%
NC(=O)c1cc2cc(Br)ccc2o/c1=N/NC(=O)c1cccc(F)c1	20%	-1%	-21%	5%
COc1cccc(OC)c1Nc1nc(C)nc2c1nnn2Cc1ccccc1Cl	?	-2%	-1%	3%
CCN(CC1CCCN(CCc2cccc(OC)c2)C1)C(=O)c1ccoc1C (stereo not drawn)	0%	-2%	13%	9%
SMILES	Pf growth 48h	SARS PLP yeast	Pf growth 96h	NS1 inh
O=S(=O)(Nc1ccc2c(c1)OCCO2)c1c(F)cccc1F	10%	1%	9%	0%
CNC(=O)c1c[nH]c2ccc(S(=O)(=O)Nc3cccc(Cl)c3C)cc2c1=O	1%	-8%	?	.
CCSc1nnc(NC(=O)CSc2nc3c(c(=O)n2C)SC(C)C3)s1 (stereo not drawn)	12µM*	2%	0%	3%
COc1ccccc1NC(=O)N1CCN(c2ccc(F)cc2)CC1	-21%	1%	2.3µM*	-3%
Cc1ccc(NS(=O)(=O)c2c(C(=O)N3CCCC3)c(C)n(C)c2C)cc1	29%	-2%	-25%	-1%
N#CS.N=C=S.N=C=S.[Cu].[NH2-].[NH2-].[NH2-].[NH2-].c1ccc2ncccc2c1	.	.	.	1%
Cc1c(CCO)c(=O)n(-c2ccccc2)n1S(=O)(=O)c1ccc(Cl)cc1	1%	5%	.	3%
COc1cc(OC)cc(C(=O)Nc2sc3c(c2C(N)=O)CCC3)c1	48%	8%	46%	1%
COc1ccc(C2=NN3C(=O)c4c(ccc(OC)c4OC)C3C2)cc1 (stereo not drawn)	2.6µM*	-8%	-16%	-23%
Cc1cccc(OCC(=O)N(Cc2ccccc2)c2c(N)n(Cc3ccccc3)c(=O)[nH]c2=O)c1	?	-3%	?	.
O=C(NCCCCc1ccccc1)c1ccc(Br)cc1	0%	-6%	?	-39%
Cc1cnc(C(=O)OCC(=O)N2CCN(C(=O)c3ccco3)CC2)cn1	-1%	5%	5.2µM*	11%
C[C@@H]1[C@H]2[C@@H](O[C@@H]3O[C@H](CO)[C@@H](O)[C@H](O)[C@H]3O)OC=C(C(=O)O)[C@H]2C[C@@H]1O	1%	3%	-8%	.
C[C@H]1c2cccc(O)c2C(=O)C2C(=O)C3(O)C(=O)C(C(N)=O)C(=O)[C@@H](N(C)C)[C@@H]3[C@@H](O)[C@@H]21 (stereo partly drawn)	.	13%	.	.
CC1CCN(c2ccc(NC(=O)c3cccnc3Cl)cc2)CC1	21%	0%	10µM*	?
NC(=O)Nc1ccccc1C(=O)N1CCC(O)(c2ccc(Cl)cc2)CC1	14%	1%	-29%	5%
COCCOC(=O)c1c(NC(=O)CN2c3ccccc3CC2C)sc(C(N)=O)c1C (stereo not drawn)	12µM*	-4%	?	6%
O=C(CS(=O)(=O)c1ccccc1)N1CCCCC1	10%	-3%	2.6µM*	1%
Cc1cc(C)cc(NC(=O)C2C3C=CC4(O3)C2C(=O)N(CCN2CCCCC2)C4C(=O)NC2CCCCC2)c1 (stereo not drawn)	?	2%	10µM*	-2%
COc1ccc(S(=O)(=O)Cc2ccc(C(=O)N3CCN(c4cc(C)ccc4C)CC3)o2)cc1	7%	0%	4.7µM*	-35%
Cc1ccc(NC(=O)c2cccc(S(=O)(=O)N3CCN(C)CC3)c2)cc1F	?	0%	?	7%
CCCN1CCC(NC(=O)CC2C(=O)NCCN2Cc2ccccc2C)CC1 (stereo not drawn)	24%	0%	10µM*	1%
